Results from the supplement of paper PMC6522484.
± gives the standard deviation of the averaged measurements.

Columns and labels:
DLD1 [1] = experiment: cell viability (CellTiter-Glo) relative to plate median (fraction of plate median); higher = more viable cells; details: 5 µM; treatment time 24 h; reporter: 7TFP
Summary of the method: (§1)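 Per-well firefly luciferase or CellTiterGlo luminescence, normalised to the plate median, is what is reported. It was measured in colorectal cancer cells with stable lentiviral TCF/Wnt firefly luciferase reporters after a 24 h treatment with library compounds at a final 5 µM. The mean of two independent replicates is given.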

HCT116 = experiment: as above; details: 5 µM; treatment time 24 h; reporter: TCF4/Wnt
Summary of the method: as §1

SW480 [2] = experiment: as above; details: 5 µM; treatment time 24 h; reporter: 7TFP
Summary of the method: as §1

DLD1 [3] = experiment: TCF/Wnt firefly luciferase reporter signal relative to plate median (fraction of plate median); higher = higher Wnt reporter signal; details: 5 µM; treatment time 24 h; reporter: 7TFP
Summary of the method: as §1

SW480 [4] = experiment: as above; details: 5 µM; treatment time 24 h; reporter: 7TFP
Summary of the method: as §1

SMILES | cell viability (DLD1 [1]) | cell viability (HCT116) | cell viability (SW480 [2]) | TCF/Wnt firefly luciferase reporter signal (DLD1 [3]) | TCF/Wnt firefly luciferase reporter signal (SW480 [4])
O=C(Cc1ccccc1)NO | 1.03 ± 0.028 | 0.878 ± 0.13 | 1 ± 0.027 | 0.789 ± 0.064 | 0.869 ± 0.014
O=C1C(CC[S+]([O-])c2ccccc2)C(=O)N(c2ccccc2)N1c1ccccc1 (stereo not given) | 1.07 ± 0.028 | 1.09 ± 0.064 | 1.035 ± 0.0071 | 0.857 ± 0.079 | 0.885 ± 0.089
N=C(N)c1ccc(OCCCCCOc2ccc(C(=N)N)cc2)cc1 | 0.93 ± 0.21 | 0.9365 ± 0.0078 | 1.01 ± 0.014 | 1.035 ± 0.0071 | 0.795 ± 0.013
C[C@H](CCC(=O)O)[C@H]1CC[C@H]2[C@@H]3[C@H](O)C[C@@H]4C[C@H](O)CC[C@]4(C)[C@H]3CC[C@]12C | 1 ± 0.021 | 1.01 ± 0.22 | 1.025 ± 0.0071 | 0.949 ± 0.038 | 1.1 ± 0.028
CCCCC(=O)Oc1ccccc1C(=O)O | 0.984 ± 0.013 | 0.98 ± 0.042 | 0.988 ± 0.018 | 1 ± 0.052 | 1 ± 0.2
O=C(O)/C=C/c1ccc(O)c(O)c1 | 0.941 ± 0.046 | 1.05 ± 0.05 | 1.03 ± 0.081 | 0.983 ± 0.14 | 1.03 ± 0.035
Oc1c(Cl)cc(Cl)cc1Sc1cc(Cl)cc(Cl)c1O | 1.03 ± 0.058 | 1.01 ± 0.022 | 0.99 ± 0.043 | 0.979 ± 0.059 | 0.959 ± 0.048
O=C1c2c(O)cccc2Cc2cccc(O)c21 | 0.945 ± 0.025 | 1.02 ± 0.074 | 1.08 ± 0.05 | 0.988 ± 0.031 | 0.933 ± 0.017
O=C(C1CCCCC1)N1CC(=O)N2CCc3ccccc3C2C1 (stereo not given) | 0.9955 ± 0.0064 | 0.984 ± 0.037 | 0.98 ± 0.042 | 1.02 ± 0.034 | 0.918 ± 0.12
C[C@H]1CC2C3CCC4=CC(=O)C=C[C@]4(C)[C@@]3(F)[C@@H](O)C[C@]2(C)[C@@]1(O)C(=O)COP(=O)(O)O (stereo not given in full) | 0.93 ± 0.063 | 0.942 ± 0.028 | 0.952 ± 0.029 | 1.03 ± 0.09 | 1.06 ± 0.028
